# From ChEMBL document CHEMBL3988442, “University of Dundee, Small-Polar-MMV Screening Library” (2021)
# The campaign covered roughly 69,000 compounds. About 1,000 (1.4%) showed an effect of 50% or more. Only a selection was taken, and strong results are over-represented in it overall.
# System: Leishmania donovani
# Assay: Leishmania intramacrophage assay
# Assay type: functional, organism-based
# Parameters: scale not given: in the data most compounds retested in dose-response had high values
smiles,measurement,setting,value
OCc1ccc(-c2nccn2CCc2nc3c(s2)CCCC3)o1,Percent Effect,"30.3 µM, […]",-3.192%
O=C(NCCc1ccn(-c2ccc(F)cc2)n1)C1CCCOC1 (stereo not drawn),Percent Effect,"30.3 µM, […]",11.22%
CCN(CC)C(=O)NC(C)c1ccc(Oc2cccnc2)c(F)c1 (stereo not drawn),Percent Effect,"30.3 µM, […]",-9.456%
CC(NC(=O)CN(C)C(C)C)c1ccc(Oc2cccnc2)c(F)c1 (stereo not drawn),Percent Effect,"30.3 µM, […]",51.39%
CC(NC(=O)N(C)C1CC1)c1ccc(Oc2cccnc2)c(F)c1 (stereo not drawn),Percent Effect,"30.3 µM, […]",4.744%
C=C(C)COc1cccc(C(=O)N(CC)Cc2noc(C)n2)c1,Percent Effect,"30.3 µM, […]",17.93%
Cc1nc[nH]c1CN(Cc1ccccc1)C1CC(C)(C)NC(C)(C)C1.O=C(O)CC(O)(CC(=O)O)C(=O)O,Percent Effect,"30.3 µM, […]",45.23%
Cc1nc[nH]c1CN(Cc1ccccc1F)C1CC(C)(C)NC(C)(C)C1.O=C(O)CC(O)(CC(=O)O)C(=O)O,Percent Effect,"30.3 µM, […]",53.75%
Cc1cc2c(N)nc(=O)n(CC(=O)Nc3ccccc3)c2s1,Percent Effect,"30.3 µM, […]",6.295%
Cc1cc2c(N)nc(=O)n(CC(=O)Nc3cccc(Cl)c3)c2s1,Percent Effect,"30.3 µM, […]",52.64%
COc1cccc(NC(=O)Cn2c(=O)nc(N)c3cc(C)sc32)c1,Percent Effect,"30.3 µM, […]",12.79%
Cc1nc(CN2CCN(C(=O)NC(C)Cn3ccnc3)CC2)cs1 (stereo not drawn),Percent Effect,30 µM,14.72%
CNC(=O)C1CCN(CC(=O)Nc2cc(C(C)C)no2)CC1,Percent Effect,30 µM,21.46%
CS(=O)(=O)NCc1noc2c1CN(C(=O)C1CCC1)CC2,Percent Effect,"30.3 µM, […]",11.5%
CCN1CC(CN(C)Cc2nc(-c3ccoc3)oc2C)CC1=O (stereo not drawn),Percent Effect,"30.3 µM, […]",-10.15%
CCN1CC(CN(C)Cc2nc(-c3ccc(F)cc3)oc2C)CC1=O (stereo not drawn),Percent Effect,"30.3 µM, […]",13.51%
CCN1CC(CN(C)Cc2nc(-c3ccc(C)o3)oc2C)CC1=O (stereo not drawn),Percent Effect,"30.3 µM, […]",59.94%
CN(C)C(=O)C1(c2cnccn2)CCCN1C(=O)Cc1ccsc1 (stereo not drawn),Percent Effect,"30.3 µM, […]",25.36%
CCn1c(C)nc2cc(NC(=O)CC3CCN(S(C)(=O)=O)CC3)ccc21,Percent Effect,"30.3 µM, […]",32.47%
CC(C)CCN1Cc2c(C(=O)O)ncn2-c2ccccc2S1(=O)=O,Percent Effect,"30 µM, 30.03 µM",-20.47%
CNC(=O)c1ncn2c1CN(CCC(C)C)S(=O)(=O)c1ccccc1-2,Percent Effect,"30.3 µM, […]",54.17%
CCN1Cc2c(C(=O)NC)ncn2-c2ccccc2S1(=O)=O,Percent Effect,"30.3 µM, […]",2.291%
COc1ccc(CNC(=O)c2ccoc2CN2CCNC(=O)C2)cc1,Percent Effect,"30.3 µM, […]",-8.396%
CC(C)N(C)Cc1cn2c(n1)CN(C(=O)c1ccc[nH]1)CC2,Percent Effect,"30.3 µM, […]",13.65%
Cc1cc(-c2cnc(C(C)C)nc2CN(C)C(=O)c2ccccn2)on1,Percent Effect,"30.3 µM, […]",10.54%
CC(C)N(C)CCCNC(=O)c1cnn(C(C)(C)C)c1C(F)(F)F,Percent Effect,"30.3 µM, […]",10.25%
FC(F)(F)c1cccc(OC2CCN(Cc3c[nH]cn3)CC2)c1,Percent Effect,"30.3 µM, […]",0.2013%
OC1(CN2CCCC2)COCCN(c2cc(C(F)(F)F)ccn2)C1 (stereo not drawn),Percent Effect,"30.3 µM, […]",29.85%
OC1(CN2CCC(Oc3cccc(C(F)(F)F)c3)CC2)CNCCOC1 (stereo not drawn),Percent Effect,"30.3 µM, […]",78.32%
Nc1cc(C(=O)N2CCC(Oc3cccc(C(F)(F)F)c3)CC2)ccn1,Percent Effect,"30.3 µM, […]",3.315%
CC(N)C(=O)N1CCC(Oc2cccc(C(F)(F)F)c2)CC1 (stereo not drawn),Percent Effect,"30.3 µM, […]",75.62%
FC(F)(F)c1cccc(OC2CCN(Cc3ccccn3)CC2)c1,Percent Effect,"30.3 µM, […]",-24.32%
OC1(CNCCN2CCc3ccccc32)CNCCOC1 (stereo not drawn),Percent Effect,"30.3 µM, […]",12.43%
OC1(CN2CCC(Oc3cccnc3)CC2)CNCCOC1 (stereo not drawn),Percent Effect,"30.3 µM, […]",-1.613%
FC(F)(F)c1cccc(OC2CCN(Cc3ncc[nH]3)CC2)c1,Percent Effect,"30.3 µM, […]",17.17%
OC1(CN2CCN(c3cccc(C(F)(F)F)c3)CC2)CNCCOC1 (stereo not drawn),Percent Effect,"30.3 µM, […]",51.12%
O=C(c1ccncc1)N1CCC(Oc2cccc(C(F)(F)F)c2)CC1,Percent Effect,"30.3 µM, […]",7.291%
OC1(CN2CCC(Oc3cccc(C(F)(F)F)c3)CC2)CCNC1 (stereo not drawn),Percent Effect,"30.3 µM, […]",100.3%
